Compound activity (PubChem BioAssay)
PAFAH1B2 inh: PAFAH1B2 enzyme inhibitors, primary screen, biochemical, fluorescence polarization, human; Platelet-activating factor acetylhydrolase IB subunit alpha2 (Homo sapiens), P68402; inhibition, % at 3.39 µM; AID 492953, 2010; actives 1.2% (n = 340,000); recombinant PAFAH1B2, FP-rhodamine activity probe;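 active = inhibition above the mean of all tested compounds plus 3 SD, cut at about 24% in these data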;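 also: 0% = enzyme with DMSO and 100% = wells lacking PAFAH1B2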
PAFAH2 FP inh: PAFAH2 enzyme inhibitors, primary screen, biochemical, fluorescence polarization, human; Platelet-activating factor acetylhydrolase 2, cytoplasmic (Homo sapiens), Q99487; recombinant PAFAH2, FP-rhodamine activity probe; inhibition, % at 3.39 µM; actives 0.99% (n = 340,000);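 active = inhibition above the mean over all tested compounds plus 3 SD, cut at about 30% in these data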;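 also: inhibitors block probe labeling of enzyme so polarization drops; 0% = enzyme with DMSO and 100% = wells lacking PAFAH2 protein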
PP5 inh: PP5 phosphatase inhibitors, primary screen, biochemical, fluorescence; purified PP5c, OMFP substrate fluorescence; actives 0.18% (n = 320,000); inhibition, % at 6.7 µM; Serine/threonine-protein phosphatase 5 (Homo sapiens), P53041;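 active = inhibition above the campaign's mean inhibition across all tested compounds plus 3 SD, cut at about 9.5% in these data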;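 also: 0% = DMSO only and 100% = 100 µM cantharidin control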
Target sequence (P53041 whole entry, looked up): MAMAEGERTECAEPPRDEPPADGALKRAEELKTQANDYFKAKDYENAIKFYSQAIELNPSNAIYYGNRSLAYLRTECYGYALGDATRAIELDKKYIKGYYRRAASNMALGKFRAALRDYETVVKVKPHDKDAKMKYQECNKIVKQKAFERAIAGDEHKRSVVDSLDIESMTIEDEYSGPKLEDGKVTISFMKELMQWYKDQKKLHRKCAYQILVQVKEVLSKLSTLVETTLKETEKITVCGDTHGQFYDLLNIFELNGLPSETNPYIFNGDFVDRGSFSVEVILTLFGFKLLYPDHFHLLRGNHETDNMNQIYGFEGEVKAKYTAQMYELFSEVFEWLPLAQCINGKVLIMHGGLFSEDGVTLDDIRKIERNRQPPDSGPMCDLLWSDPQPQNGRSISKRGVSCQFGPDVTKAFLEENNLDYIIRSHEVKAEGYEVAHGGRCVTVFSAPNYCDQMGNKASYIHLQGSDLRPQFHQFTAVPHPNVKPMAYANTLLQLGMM
PAFAH1B3 inh: PAFAH1B3 enzyme inhibitors, primary screen, biochemical, fluorescence polarization, human. recombinant PAFAH1B3, FP-rhodamine probe. inhibition, % at 3.39 µM. actives 0.28% (n = 340,000). AID 492972, 2010;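 active = inhibition above the screen-wide average of all tested compounds plus 3 SD, cut at about 25% in these data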;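 also: 0% = enzyme with DMSO only and 100% = wells lacking PAFAH1B3 protein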
PP1 inh: PP1-alpha phosphatase inhibitors, primary screen, counter-screen for PP5 inhibitor project, biochemical, fluorescence, OMFP substrate, single point; Serine/threonine-protein phosphatase PP1-alpha catalytic subunit (Homo sapiens), P62136; purified PP1alpha; inhibition, % at 6.7 µM; actives 0.9% (n = 320,000); AID 2235, 2010;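 active = inhibition above the mean inhibition of all tested compounds plus 3 SD, computed separately for each screening campaign, cut at about 15% in these data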
pPAFAH FP inh: pPAFAH enzyme inhibitors, primary screen, biochemical, fluorescence polarization, human | Platelet-activating factor acetylhydrolase (Homo sapiens), Q13093 | recombinant pPAFAH, FP-rhodamine probe fluorescence polarization | inhibition, % at 3.39 µM | actives 1.5% (n = 330,000) | AID 463082, 2010;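 active = inhibition above the mean inhibition across the screen plus 3 SD, cut at about 25% in these data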;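 also: inhibitors block binding of the rhodamine activity-based probe so polarization drops; 0% = enzyme with DMSO and 100% = wells lacking pPAFAH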
Starred values were filed as active, the others as inactive. In the library only some 3.4% were active in any assay of this set; here they are far more common.

Cc1cc(C=O)sc1[B-](F)(F)F was read as PAFAH1B2 inh -3.4, PAFAH2 FP inh 8.6 and PAFAH1B3 inh 1.5.
O=[N+]([O-])c1cccc(N/N=C/c2cc([N+](=O)[O-])ccc2O)c1 was read as PAFAH1B2 inh -0.6, PAFAH2 FP inh 39.5*, PP5 inh -0.9, PAFAH1B3 inh 8.5, PP1 inh 11.6 and pPAFAH FP inh 27.7*.
Screening CNc1cnn(-c2ccccc2)c(=O)c1Cl returned PAFAH1B2 inh 2.6, PAFAH2 FP inh -2.0, PP5 inh -2.5, PAFAH1B3 inh 0.1, PP1 inh -2.1 and pPAFAH FP inh 0.1.
`O=C(NNC(=O)c1ccc(F)c(S(=O)(=O)N2CCOCC2)c1)c1ccc([N+](=O)[O-])cc1` gave PAFAH1B2 inh 3.1, PAFAH2 FP inh -6.8, PP5 inh 3.1, PAFAH1B3 inh 8.3, PP1 inh -0.9 and pPAFAH FP inh -2.3.
For O=C(CSCc1ccc(Cl)cc1)Nc1nccs1 the results were PAFAH1B2 inh 27.7*, PAFAH2 FP inh 8.9, PP5 inh 2.4, PAFAH1B3 inh 8.3, PP1 inh -0.2 and pPAFAH FP inh 3.2.
`CCCCn1c(NC(=O)c2ccccc2)c(C#N)c2nc3ccccc3nc21` gave PAFAH1B2 inh 44.4*, PAFAH2 FP inh 55.4* and PAFAH1B3 inh 59.4*.
For CC(=O)c1cc(O)c2ccccc2c1O the results were PAFAH1B2 inh 10.6, PAFAH2 FP inh 19.6, PP5 inh 2.6, PAFAH1B3 inh 19.2, PP1 inh 0.1 and pPAFAH FP inh 26.5*.
`ONC(=Nc1ccc(Cl)cc1)c1ccccc1` gave PAFAH1B2 inh 36.0*, PAFAH2 FP inh 2.0, PP5 inh 3.0, PAFAH1B3 inh 2.2, PP1 inh -17.2 and pPAFAH FP inh -0.6.
For O=[N+]([O-])c1ccc(N=Nc2ccc(O)cc2O)cc1 the results were PAFAH1B2 inh -1.9, PAFAH2 FP inh 7.9, PP5 inh 1.8, PAFAH1B3 inh 6.0, PP1 inh 1.7 and pPAFAH FP inh 4.1.
For CC(=O)N1CCCc2cc(S(=O)(=O)N3CCCC(C(=O)Nc4cccc(C)c4)C3)ccc21 (configuration not stated) the results were PAFAH1B2 inh 0.3, PAFAH2 FP inh -0.1, PP5 inh -1.9, PAFAH1B3 inh 9.8, PP1 inh 1.7 and pPAFAH FP inh 33.1*.
Screening CCc1noc(C)c1C(=O)OCC(=O)NCc1ccccc1 returned PAFAH1B2 inh 7.0, PAFAH2 FP inh -2.5, PP5 inh -0.3, PAFAH1B3 inh 4.8, PP1 inh -5.3 and pPAFAH FP inh 1.9.
`CC(=O)c1ccc(Sc2nnnn2-c2ccccc2)c([N+](=O)[O-])c1` gave PAFAH1B2 inh 2.9, PAFAH2 FP inh 9.8, PP5 inh -1.3, PAFAH1B3 inh -7.2, PP1 inh 0.5 and pPAFAH FP inh -1.8.
`COc1cc(CNCc2cccs2)ccc1OCc1cccs1` gave PAFAH1B2 inh -1.6, PAFAH2 FP inh -1.0, PP5 inh 3.2, PAFAH1B3 inh -5.5, PP1 inh 2.1 and pPAFAH FP inh 2.6.
`Cn1c2ccccc2c2cc(/C=N/NC(=O)c3cc(O)cc(O)c3)ccc21` gave PAFAH1B2 inh 24.9*, PAFAH2 FP inh -34.2, PP5 inh 4.2, PAFAH1B3 inh 16.3, PP1 inh 2.7 and pPAFAH FP inh 29.6*.
`CC1(OC(=O)C2CCCC2)C(=O)C=C2C=C(c3ccsc3)N(CCc3c[nH]c4ccccc34)C=C2C1=O` (configuration not stated) gave PAFAH1B2 inh 6.5, PAFAH2 FP inh 2.9, PP5 inh 2.3, PAFAH1B3 inh -0.4, PP1 inh 17.3* and pPAFAH FP inh 15.2.
